The text below walks through data of a collection of fitness landscapes (doi:10.1016/j.celrep.2020.107928).

Whole data set: some 81,000 sequences, median “one-hybrid fitness for binding NBS DNA” near -0.1, cut for the highest 2% near 0.36. The full list was thinned out, with the highest values kept by preference. Bounds are passed on as bounds.

B1: Caulobacter ParB omega fusion; a variant is named by its letters at X, in order, B8GW30 (parent)
chain: MESVVVGEPGMSEGRRGLGRGLSALLGEVDAAPAQAPGEQLGGSREAPIEILQRNPDQPRRTFREEDLEDLSNSIREKGVLQPILVRPSPDTAGEYQIVAGERAWRAAQRAGLKTVPIMVRELDDLAVLEIGIIENVQRADLNVLEEALSYKVLMEKFERTQENIAQTIGKSXSHVANXMRLLXLPDEVQSYLVSGELTAXHARAIAAAADPVALAKQIIEGGLSVRETEALARKAPNLSAGKSKGGRPPRVKDTDTQALESDLSSVLGLDVSIDHRGSTGTLTITYATLEQLDDLCNRLTRGI

This assay covers variants of B1. Kind of assay: one-hybrid fitness for binding NBS DNA (the Noc-binding site; scaled: cognate 1, non-cognate 0); higher = stronger binding. The following applies: with NBS DNA site. A digest of the protocol:
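Caulobacter ParB libraries with four specificity codons randomised were screened by bacterial one-hybrid selection in the E. coli USO strain, using a HIS3 reporter whose site lies 19 bp from the promoter. Selection ran for 48 hours at 37°C on M9 lacking histidine, with 0.1 mM IPTG and 5 mM 3-AT. Plasmids were Illumina-sequenced before and after selection, three replicate libraries were pooled, and variants with under 10 reads were dropped. Fitness is the log change in each variant's read ratio to wild type, rescaled against the cognate and non-cognate sites.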
Consider QQPP, for which the “one-hybrid fitness for binding NBS DNA” value was not above 0.2.
On to QQIC, for which the “one-hybrid fitness for binding NBS DNA” value was not above 0.2.
In the case of QQIR it was 0.435; in that of QQPN, not above 0.2.
To QQIY belongs not above 0.2.
For QQPR, the “one-hybrid fitness for binding NBS DNA” value stood at 0.365.
To IMNC belongs not above 0.2; to QCIE, not above 0.2; to GPNL, not above 0.2.
Consider RPPT, for which the “one-hybrid fitness for binding NBS DNA” value was not above 0.2.
To RRPT belongs 0.694; to RRIP, not above 0.2; to RRIT, 0.788.
In the case of RCPT it was not above 0.2.
To RCIT belongs 0.289.
As for QIKI, the “one-hybrid fitness for binding NBS DNA” value was not above 0.2.
As for GQNR, the “one-hybrid fitness for binding NBS DNA” value is not above 0.2.
To PQLG belongs not above 0.2.
Take QMHP: the “one-hybrid fitness for binding NBS DNA” value was not above 0.2.
To QMYF belongs not above 0.2.
In the case of DMRR it was not above 0.2; in that of QMYR, 0.507.
On to QMHN, for which the “one-hybrid fitness for binding NBS DNA” value was not above 0.2.
In the case of QMER it was 0.324; in that of QMQR, 0.55; in that of QMQN, not above 0.2.
In the case of NMRR it was not above 0.2.
In the case of QMQD it was not above 0.2; in that of QMRR, 1.02; in that of QMHR, 0.647.
Turning to YCIR, the “one-hybrid fitness for binding NBS DNA” value is not above 0.2.
In the case of PWLA it was not above 0.2.
Regarding PATL, the “one-hybrid fitness for binding NBS DNA” value was not above 0.2.
To QMDD belongs not above 0.2.
To QMNH belongs 0.284; to QMDF, not above 0.2; to QMIP, not above 0.2.
To QMGK belongs 0.221; to QMNN, not above 0.2; to QMPR, 0.323.
With QMIR, the “one-hybrid fitness for binding NBS DNA” value came to 0.398.
To QMGC belongs not above 0.2.
Consider QMGR, for which the “one-hybrid fitness for binding NBS DNA” value is 0.591.
In the case of QMDR it was 0.403.
In the case of QMNR it was 0.637.
KASM: the “one-hybrid fitness for binding NBS DNA” value is not above 0.2.
In the case of RNWE it was not above 0.2; in that of WRSG, not above 0.2.
Turning to HNPS, the “one-hybrid fitness for binding NBS DNA” value was not above 0.2.
AKVR: the “one-hybrid fitness for binding NBS DNA” value is not above 0.2.
To ERAT belongs not above 0.2; to FHRT, not above 0.2; to HTGY, not above 0.2.
With KAEC, the “one-hybrid fitness for binding NBS DNA” value is not above 0.2.
On to QAVP, for which the “one-hybrid fitness for binding NBS DNA” value was not above 0.2.
In the case of CWTT it was not above 0.2; in that of THIP, not above 0.2.
In the case of NAAC it was not above 0.2; in that of FHTW, not above 0.2.
To GAEY belongs not above 0.2; to QKSN, not above 0.2.
As to QKSR, the “one-hybrid fitness for binding NBS DNA” value was found to be 0.65.
As to QISS, the “one-hybrid fitness for binding NBS DNA” value amounted to 0.228.
In the case of QSSD it was not above 0.2.
In the case of QSSR it was 0.526; in that of QHSR, 0.51; in that of QISP, not above 0.2.
To QHSN belongs not above 0.2; to QKSD, not above 0.2; to QHSD, not above 0.2.
With QSSP, the “one-hybrid fitness for binding NBS DNA” value was not above 0.2.
To QISR belongs 0.386; to RKLW, not above 0.2; to VHYS, not above 0.2.
To PGDT belongs not above 0.2.
With KQTL, the “one-hybrid fitness for binding NBS DNA” value is not above 0.2.
